Data on 15 compounds can be found in PubChem BioAssay (NCATS).

Assay [1] deals with CRL-7250. Nature of the assay: Cytotoxic Profiling of Annotated Libraries Using Quantitative High-Throughput Screening (AID 1296008). For max response: % is set by controls: 0 for no effect and ±100 for the full control effect. Note: nearly all actives have a fitted effect of over 60% in size. Note: potency is the fitted concentration of half-maximal effect. The following applies: Five cell lines viability, CellTiter-Glo ATP luminescence, 48-72 h; max response: active compounds read low. The procedure, abridged: (§1)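 Compounds were pin-transferred onto cells and incubated 48 or 72 hr at 37 degree Celsius, 95% humidity. CellTiter-Glo was added, plates sat 10 min at room temperature, then ATP-coupled luminescence was imaged as the viability read-out.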

The test system of a further assay is HEK293. The assay is described as above. The following applies: Five cell lines viability, CellTiter-Glo ATP luminescence, 48-72 h; max response: active compounds read low. The procedure, abridged: as §1
(In general: Cellular ATP, detected with luciferase, serves as a proxy for viable cell number.)

Assay [2] concerns HaCat. The assay is described as above. The following applies: Five cell lines viability, CellTiter-Glo ATP luminescence, 48-72 h; max response: active compounds read low. The procedure, abridged:
as §1

Assay [3] has as its system NIH3T3. The assay is described as above. The following applies: Five cell lines viability, CellTiter-Glo ATP luminescence, 48-72 h; max response: active compounds read low. The method in brief:
as §1

Assay [4] has as its system HACAT. Nature of the assay: qHTS assay to identify novel small-molecules to repurpose for Merkel cell carcinoma treatment (AID 1296009). Note: nearly all actives have a fitted effect of over 60% in size. The following applies: MCC and control cell lines, CellTiter-Glo viability, 72 h; at 44.8 µM (top of the series) unless noted. The method in brief: (§2)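 Cells exposed to NPC (8-point) and MIPE (11-point) compound dilutions for 72 hr at 37 degree celsius; viability read by CellTiter-Glo luminescence, normalized to no-cell and DMSO in-plate controls.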
On the technique in general: Quantitative high-throughput screening tests each substance at several concentrations.

The next assay has as its system HEK293T. The assay is described as above. The following applies: MCC and control cell lines, CellTiter-Glo viability, 72 h; at 44.8 µM (top of the series) unless noted. The method in brief: as §2
The next assay relates to C33A. Nature of the assay: Primary qHTS to identify gynecologic anti-cancer compounds using libraries of approved drugs and bioactive compounds (AID 1345084). For activity change, negative = cytotoxicity: % is set by controls: 0 for no effect and ±100 for the full control effect. Note: nearly all actives have a fitted effect of over 55% in size. Note: potency is the fitted concentration of half-maximal effect. The following applies: Gynecologic cancer cell panel viability, ATPlite luminescence, 48 h; series mostly up to 57.5 µM. The procedure, abridged:
(§3)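 In this quantitative HTS, cell killing is estimated from loss of ATP-dependent luciferase light. Cells see five compound concentrations over a 48 h exposure.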

The test system of another assay is CAOV3. The assay is described as above. The following applies: Gynecologic cancer cell panel viability, ATPlite luminescence, 48 h; series mostly up to 57.5 µM. The method in brief:
as §3

The next assay deals with CASKI. The description is as above. The following applies: Gynecologic cancer cell panel viability, ATPlite luminescence, 48 h; series mostly up to 57.5 µM. The procedure, abridged: as §3
A further assay has as its system Es-2. The assay is described as above. The following applies: Gynecologic cancer cell panel viability, ATPlite luminescence, 48 h; series mostly up to 57.5 µM. The method in brief: as §3
The subject of the next assay is HeLa. Described as above. The following applies: Gynecologic cancer cell panel viability, ATPlite luminescence, 48 h; series mostly up to 57.5 µM. The procedure, abridged:
as §3

For assay [5], the system named is CRL-7250. Briefly: qHTS assay to identify novel small-molecules to repurpose for Merkel cell carcinoma treatment (AID 1296009). Note: nearly all actives have a fitted effect of over 60% in size. The following applies: MCC and control cell lines, CellTiter-Glo viability, 72 h; at 44.8 µM (top of the series) unless noted. The method in brief: as §2
The test system of assay [6] is NIH3T3. Described as above. The following applies: MCC and control cell lines, CellTiter-Glo viability, 72 h; at 44.8 µM (top of the series) unless noted. The procedure, abridged:
as §2

Another assay relates to KB-3-1. Briefly: Cytotoxic Profiling of Annotated Libraries Using Quantitative High-Throughput Screening (AID 1296008). For max response: % is set by controls: 0 for no effect and ±100 for the full control effect. Note: nearly all actives have a fitted effect of over 60% in size. Note: potency is the fitted concentration of half-maximal effect. The following applies: Five cell lines viability, CellTiter-Glo ATP luminescence, 48-72 h; max response: active compounds read low. The procedure, abridged: as §1

“And” between values parts separate entries of the source, which are not always exact repeats. Identical values can stand only once. Inconclusive results are not listed. A number with no mark means an inactive call. The source made the active and inactive calls. Calls come from the whole dose curve; as a rule, active = well fitted curve in the direction sought with a large enough effect; inconclusive = small, poorly fitted or top-dose-only effect, or another doubt; inactive = no such curve, though single readings can be large; an effect the other way counts as inactive or inconclusive.

On to `C=CC(C)(C)c1[nH]c2cccc3c2c1C[C@@H]1[C@@H]3[C@@H](OC(C)=O)[C@H](C)CN1C`, for which the max response in the assay on CRL-7250 [1] is -2.45%. For the same compound, the compound was classed as inactive in the assay with HEK293, in the assay with HaCat [2], in the assay with NIH3T3 [3], with HACAT [4] and in the assay on HEK293T. For the same compound, the Potency result in the assay on C33A, in the assay on CAOV3, in the assay with CASKI, with Es-2 and in the assay on HeLa was “inactive” each time.
On to `CC1=C2C(=O)C3[C@@H](CC=C4C[C@@H](O)CC[C@@]43C)[C@@H]2CC[C@]12O[C@@H]1C[C@H](C)CN[C@H]1[C@H]2C` (stereo partly specified), for which the compound was classed as inactive in the assay with CRL-7250 [1], in the assay on HaCat [2] and with NIH3T3 [3]. Also, the max response in the assay on HEK293 is -3.9%. Further, the outcome with CRL-7250 [5] and with HACAT [4] was “inactive [at 17.4 µM]” throughout. Also, the Potency entry in the assay on C33A, in the assay on CAOV3, with CASKI, with Es-2 and in the assay on HeLa was “inactive” in each case.
In the case of `CN1CCCC1CCOC(c1cc2nccc(C(=O)O)c2[nH]1)c1ccccc1Cl` (stereo unspecified), the call in the assay with CRL-7250 [1], in the assay with NIH3T3 [3], in the assay on CRL-7250 [5] and in the assay with NIH3T3 [6] was inactive. For the same compound, the max response in the assay with HEK293 is 1.78%; with HaCat [2], -3.9%. Besides, the Potency entry in the assay on C33A, in the assay with CAOV3, with CASKI, in the assay on Es-2 and with HeLa was “inactive” throughout.
Take `C=C[C@H]1CN2CC[C@H]1C[C@@H]2[C@@H](O)c1ccnc2ccccc12`: the max response in the assay on CRL-7250 [1] is -1.31%; with HEK293, -22.7%; in the assay with HaCat [2], 1.51%; with KB-3-1 it was 5.41% and -18.8%; in the assay with NIH3T3 [3], -3.21%. Moreover, the Potency result with C33A, in the assay on CAOV3, with CASKI, in the assay on Es-2 and in the assay with HeLa was “inactive” throughout.
Consider `CC(C)=C1CC[C@]23CO[C@H](C2)[C@@](O)(C(=O)O)CCC13` (stereo partly specified), for which the max response was 4.82% with CRL-7250 [1], -7.37% in the assay on HaCat [2] and 1.86% in the assay with NIH3T3 [3]. Also, the result with HEK293 and in the assay with HEK293T was inactive. The Potency entry with C33A, in the assay with CAOV3, in the assay on CASKI, with Es-2 and with HeLa was “inactive” throughout.
For `CN1C(=O)c2ccccc2NC(=O)[C@]12O[C@@H]2c1ccccc1`, the results for the max response in the assay with CRL-7250 [1], with HaCat [2] and in the assay with NIH3T3 [3] were -12.4%, -12.1% and -7.39%, respectively. Besides, the compound was called inactive with HEK293 and with HEK293T. Further, the Potency entry in the assay with C33A, in the assay with CAOV3, in the assay with CASKI, with Es-2 and with HeLa was “inactive” in each case.
Consider `COC1CC(OC2CCC3(C=O)C(CCC4C3CCC3(C)C(C5=CC(=O)OC5)CCC43O)C2)OC(C)C1OC1OC(CO)C(O)C(O)C1O` (stereo unspecified), for which the Potency was 96.8 nM (active) in the assay with CRL-7250 [1]; 193 nM (active) in the assay on HEK293; 685 nM (active) in the assay with HaCat [2]; 343 nM (active) with KB-3-1; 158 nM (active) in the assay on C33A; 631 nM (active) in the assay with CAOV3. For the same compound, the Potency in the assay with CASKI was 1120 nM (active); in the assay with Es-2, 355 nM (active); with HeLa it was 282 nM (active). The outcome in the assay on NIH3T3 [3] was inactive.
`C[C@H]1C(=O)O[C@H]2[C@H](O)[C@]34C5OC(=O)[C@]3(O[C@@H]3OC(=O)[C@H](O)C34[C@H](C(C)(C)C)[C@H]5O)C12O` (stereo partly specified): the compound was classed as inactive with CRL-7250 [1], in the assay on HaCat [2] and with NIH3T3 [3]. Moreover, the max response with HEK293 is -8.69%. The outcome in the assay with CRL-7250 [5], in the assay on HACAT [4] and in the assay on NIH3T3 [6] was “inactive [at 17.4 µM]” throughout. The Potency result in the assay with C33A, with CAOV3, in the assay on CASKI, with Es-2 and in the assay on HeLa was “inactive” throughout.
`Cc1cn(C[C@H](N)C(=O)O)c(=O)n(Cc2cc(-c3ccccc3)sc2C(=O)O)c1=O`: the results for the max response in the assay with CRL-7250 [1], in the assay on HEK293 and in the assay on HaCat [2] were -1.8%, -3.99% and -2.49%, respectively. Also, the compound was classed as inactive with KB-3-1 and in the assay with NIH3T3 [3]. In addition, the Potency entry with C33A, with CASKI, in the assay with Es-2 and in the assay on HeLa was “inactive” each time.
As for `Cc1cc(C(=O)CN2CCCC2)c(C)n1-c1ccc(F)cc1`, the max response is 1.13% and -6.04% in the assay on CRL-7250 [1]; -9.04% in the assay on HEK293; 1.57% and -29% in the assay on HaCat [2]; 2.15% and -9.06% with KB-3-1; 1.34% and -18.5% in the assay with NIH3T3 [3]. Also, the Potency entry with C33A, with CASKI, in the assay on Es-2 and in the assay with HeLa was “inactive” each time.
In the case of `CCN1CC2(COC)C3[C@@H](OC)C4C1C3(C1C[C@]3(O)[C@H](OC(=O)c5ccccc5)C1[C@]4(OC(C)=O)[C@@H](O)[C@@H]3OC)[C@H](OC)C[C@H]2O` (stereo partly specified), the max response in the assay on CRL-7250 [1] is -8.46%; in the assay with HEK293 it was -1.66%; in the assay with HaCat [2], 3.92%. Further, the compound was called inactive with KB-3-1 and in the assay on NIH3T3 [3]. Further, the Potency result in the assay with C33A, in the assay with CASKI, with Es-2 and with HeLa was “inactive” throughout.
In the case of `Oc1ccc2c3c1O[C@H]1[C@H](N(CCCl)CCCl)CC[C@@]4(O)[C@@H](C2)N(CC2CC2)CC[C@]314`, the max response in the assay with CRL-7250 [1] was -3.35%; in the assay on HEK293, 0.595%; in the assay on HaCat [2], -4.26%. Also, the outcome in the assay with NIH3T3 [3] was inactive. For the same compound, the activity change, negative = cytotoxicity was 3.36% [at 11.6 µM] in the assay on C33A, 18.4% [at 11.6 µM] with CASKI, 3.95% [at 11.6 µM] with Es-2 and 1.82% [at 11.6 µM] in the assay with HeLa.
As to `CCc1[nH]c2ccc(OC)cc2c1CCN(C)C`, the max response in the assay on CRL-7250 [1] is 2.45%; in the assay on HEK293, -15.9%; in the assay with HaCat [2], 1.59%; in the assay on KB-3-1, -6.67%. Besides, the compound was classed as inactive with NIH3T3 [3]. Further, the Potency entry in the assay on C33A, in the assay with CASKI, with Es-2 and with HeLa was “inactive” throughout.
With `CCCCCCCCOC(=O)c1ccccc1C(=O)OCCCCCCCC`, the max response in the assay on KB-3-1 was -10%.
Consider `OC(c1ccccc1)(c1ccccc1)C1CN2CCC1CC2` (stereo unspecified), for which, in the assay with KB-3-1, the max response was -22.3%.
